Results on 23 compounds are retold here after PubChem BioAssay (NCATS).

The structures appear in SMILES notation. Records with an inconclusive call do not appear. Entries that show only a call come without a potency. Active and inactive are the calls of the source. Calls follow the shape of the dose curve; as a rule, active = well fitted curve in the direction sought with a large enough effect; inconclusive = small, poorly fitted or top-dose-only effect, or another doubt; inactive = no such curve, though single readings can be large; an effect the other way counts as inactive or inconclusive.

For the first experiment, the target named is Calcium and integrin-binding protein 1 (Homo sapiens) (UniProt Q99828). The experiment in a line: Primary qHTS for Identification of Calcium Integrin Binding Protein 1 (CIB1) Competitor (AID 1508620).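 Also: GST tagged CIB1 binding a fluorescein labelled alphaIIb integrin peptide tracer; top concentration of the series differs between compounds.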 The note with it: CIB1-GST / FITC-alphaIIb peptide fluorescence polarization; series mostly up to 114 µM. The essentials: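 CIB1-GST (1 uM final) and compound incubated 15 min at room temperature before adding FITC-alphaIIb peptide tracer (100 nM final). Competition for binding read by fluorescence polarization (ex 480, em 540) after another 15 min at room temperature.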
Chain of Calcium and integrin-binding protein 1 (Homo sapiens) (Q99828 whole entry, looked up): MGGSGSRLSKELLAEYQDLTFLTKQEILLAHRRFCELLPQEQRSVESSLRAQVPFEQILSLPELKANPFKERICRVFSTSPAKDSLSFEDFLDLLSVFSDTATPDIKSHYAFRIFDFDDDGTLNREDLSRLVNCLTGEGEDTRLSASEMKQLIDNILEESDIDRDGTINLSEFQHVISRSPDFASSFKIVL
(Quantitative high-throughput screening tests each substance at several concentrations.)
`Cn1c(=O)c2c(ncn2CC2OCCO2)n(C)c1=O`: the outcome was inactive.

Take `NC1CCN(c2cccc(Cl)n2)CC1`: the outcome was inactive.

`C[C@H]1O[C@@H](n2cc(F)c(=O)[nH]c2=O)[C@H](O)[C@@H]1O`: the outcome was inactive.

As to `CCCCCCCCCCCCCCCC(=O)NCCO`, the result was inactive.

`CCN(CC)CCNC(=O)c1c(C)[nH]c(/C=C2\C(=O)Nc3ccc(F)cc32)c1C`: the result was inactive.

Consider `CCCCN(CCCC)CC(O)c1cc(Cl)cc2c1-c1ccc(Cl)cc1/C2=C/c1ccc(Cl)cc1` (stereo unspecified), for which the result was inactive.

For the compound `CC(=O)c1ccc2c(c1)N(CCCN(C)C)c1ccccc1S2`, the result was inactive.

`O=C1c2c(O)cccc2Cc2cccc(O)c21`: the outcome was inactive.

Consider `Cc1ncc(COP(=O)(O)O)c(C=O)c1O`, for which the outcome was inactive.

In the case of `COc1ccc(Cl)cc1C(=O)NCCc1ccc(S(=O)(=O)NC(=O)NC2CCCCC2)cc1`, the outcome was inactive.

Turning to `CC(=O)NC(Cc1ccccc1)C(=O)O` (stereo unspecified), the outcome was inactive.

Take `CC[C@H]1CN2CCc3cc(OC)c(OC)cc3[C@@H]2C[C@@H]1C[C@H]1NCCc2cc(OC)c(OC)cc21`: the result was inactive.

Take `CC(C)(C)C(=O)NCCCC(=O)O`: the result was inactive.

For the compound `NC1[C@H]2CN(c3nc4c(cc3F)c(=O)c(C(=O)O)cn4-c3ccc(F)cc3F)C[C@@H]12` (stereo partly specified), the result was inactive.

For `CC(C)c1c(C(=O)Nc2ccccc2)c(-c2ccccc2)c(-c2ccc(F)cc2)n1CC[C@@H](O)C[C@@H](O)CC(=O)O`, the outcome was inactive.

As to `C[C@H](NC(CCc1ccccc1)C(=O)O)C(=O)N1CCC[C@H]1C(=O)O` (stereo partly specified), the result was inactive.

Take `CCCOC(=O)c1ccccc1`: the outcome was inactive.

As to `Cc1c(O)cccc1C(=O)N[C@@H](CSc1ccccc1)[C@H](O)CN1C[C@H]2CCCC[C@H]2C[C@H]1C(=O)NC(C)(C)C`, the outcome was inactive.

For the compound `CSc1ccc2c(c1)C(N1CCN(C)CC1)Cc1ccccc1S2` (stereo unspecified), the result was inactive.

Turning to `CN1CCC[C@@H]1Cc1c[nH]c2ccc(CCS(=O)(=O)c3ccccc3)cc12`, the result was inactive.

On to `N[C@@H](CSSC[C@H](N)C(=O)O)C(=O)O`, for which the activity change, negative = inhibition was 1.18% [at 1.07 µM] (inactive).

Take `O=C1NC(=O)[C@@]2(CCOc3ccc(F)cc32)N1`: the result was inactive.

`COC(=O)C1=C(C)NC(C)=C(C(=O)OC)C1c1ccccc1[N+](=O)[O-]`: the result was inactive.

System in another experiment: not listed separately
The experiment in a line: Counterscreen qHTS for small molecule stabilizers of the endoplasmic reticulum resident proteome: GLuc-NoTag assay (AID 1508627).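 Also: SH-SY5Y cells given compound then 100 nM thapsigargin to empty ER calcium.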 The note with it: Gaussia luciferase NoTag secretion counterscreen, luminescence, thapsigargin 100 nM for final 4 h; series mostly up to 76.4 µM. The method, boiled down:
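Counterscreen line: SH-SY5Y-GLuc-NoTag cells, treated with compound 19 hr before a 4 hr, 100 nM thapsigargin calcium depletion. Secreted Gaussia luciferase in the medium was measured by luminescence after coelenterazine was added (0.07x final), with cells unlysed.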
A general note: A counterscreen serves to expose hits that act by an unwanted route or on another target.
With `CCCCCCCCCCCCCCCC(=O)NCCO`, the Potency entry is “inactive”.

On to `CC(=O)c1ccc2c(c1)N(CCCN(C)C)c1ccccc1S2`, for which the Potency result is “inactive”.

As to `NC1[C@H]2CN(c3nc4c(cc3F)c(=O)c(C(=O)O)cn4-c3ccc(F)cc3F)C[C@@H]12` (stereo partly specified), the Potency entry is “inactive”.
